Experimental data published in the supplement of paper PMC8975748.
Structures can show the parent of a compound that is named as a salt.

Each molecule was assayed on Saccharomyces cerevisiae BY4741 SeMeCo community (assay: z-score of subpopulation abundance vs DMSO median, subpopulation auxotrophic for HLU; higher = larger share of this subpopulation than in DMSO controls). Conditions: 10 µM; 24 h; SM minimal medium; subpopulation (auxotrophy): HLU.
Experimental: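 Fluorescent four-plasmid SeMeCo (self-establishing metabolically cooperating S. cerevisiae BY4741 community; plasmids pH-mRuby2, pL-mWasabi, pU-eCFP, pM-TagRFP657) was grown 24 h in minimal SM medium with each Selleck FDA-approved drug at 10 µM in 384-well plates. Cells were fixed and imaged by high-content confocal microscopy. For each auxotrophic subpopulation (and the prototroph), a z-score gives the deviation from the DMSO vehicle-control population median.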

| Compound | z-score of subpopulation abundance |
| --- | --- |
| CN(Cc1ccc(C(C)(C)C)cc1)Cc1cccc2ccccc12 [Butenafine HCl] | -0.68 |
| O=C(O)CCC(=O)Nc1ccc(S(=O)(=O)Nc2nccs2)cc1 [Succinylsulfathiazole] | -0.43 |
| O=C1CN(/N=C/c2ccc(-c3ccc([N+](=O)[O-])cc3)o2)C(=O)N1 [Dantrolene sodium hemiheptahydrate] | -1.02 |
| C[C@@H]1CC(=O)NN=C1c1ccc(NN=C(C#N)C#N)cc1 [Levosimendan] | -0.67 |
| CCC(=O)NS(=O)(=O)c1ccc(-c2c(-c3ccccc3)noc2C)cc1 [Parecoxib Sodium] | 0.91 |
| CN1C2CCCC1CC(NC(=O)c1nn(C)c3ccccc13)C2 (stereo not given) [Granisetron] | -0.07 |
| CCCCCC(=O)O[C@]1(C(C)=O)CC[C@H]2[C@@H]3CCC4=CC(=O)CC[C@]4(C)[C@H]3CC[C@@]21C [Hydroxyprogesterone caproate] | 0.62 |
| CO[C@@H]1[C@@H](OC(N)=O)[C@@H](O)[C@H](Oc2ccc3c(O)c(NC(=O)c4ccc(O)c(CC=C(C)C)c4)c(=O)oc3c2C)OC1(C)C [Novobiocin Sodium] | 1.49 |
| CN(C)CCc1c[nH]c2ccc(CS(=O)(=O)N3CCCC3)cc12 [Almotriptan Malate] | -0.86 |
| CCn1cc(C(=O)O)c(=O)c2cc(F)c(N3CCN(C)CC3)cc21 [Pefloxacin Mesylate Dihydrate] | 0.03 |
| O=C1CCc2cc(OCCCCc3nnnn3C3CCCCC3)ccc2N1 [Cilostazol] | -0.44 |
| O=C(c1ccc(F)cc1)C1CCN(CCn2c(=O)[nH]c3ccccc3c2=O)CC1 [Ketanserin] | 0.14 |
| C[C@H](Nc1ncnc2nc[nH]c12)c1cc2cccc(Cl)c2c(=O)n1-c1ccccc1 [Duvelisib (IPI-145, INK1197)] | 0.95 |
| COc1ccc(-c2nc3cc(C4=NNC(=O)CC4C)ccc3[nH]2)cc1 (stereo not given) [Pimobendan] | 1.42 |
| COc1ccc2cc3[n+](cc2c1OC)CCc1cc2c(cc1-3)OCO2 [Berberine Sulfate] | 0.06 |
| CO/N=C(\C(=O)N[C@@H]1C(=O)N2C(C(=O)O)=C(CSc3nc(C)c(CC(=O)O)s3)CS[C@H]12)c1csc(N)n1 [Cefodizime Sodium] | -1.16 |
| CCCCCCCCc1ccc(CCC(N)(CO)CO)cc1 [Fingolimod] | -1.65 |
| CCOc1ccc2ccccc2c1C(=O)N[C@@H]1C(=O)N2[C@@H]1SC(C)(C)[C@@H]2C(=O)O [Nafcillin Sodium] | -0.19 |
| C[C@H](NCc1ccc(OCc2cccc(F)c2)cc1)C(N)=O [Safinamide] | 0.72 |
| CCOC(=O)C1=C(COCCN)NC(C)=C(C(=O)OC)C1c1ccccc1Cl (stereo not given) [Amlodipine Besylate] | -3.58 |

| Compound | z-score of subpopulation abundance |
| --- | --- |
| Cc1ccc2c(Cl)cc(Cl)c(O)c2n1 [Chlorquinaldol] | 28.9 |
| CO/N=C(\C(=O)N[C@@H]1C(=O)N2C(C(=O)[O-])=C(C[n+]3cccc4c3CCC4)CS[C@H]12)c1csc(N)n1 [Cefpirome sulfate] | -0.14 |
| O=c1ccn(C2CC(O)C(CO)O2)c(=O)[nH]1 (stereo not given) [2-deoxyuridine] | 0.49 |
| CCCc1nc(C)c2c(=O)nc(-c3cc(S(=O)(=O)N4CCN(CC)CC4)ccc3OCC)[nH]n12 [Vardenafil HCl Trihydrate] | 0.57 |
| CCCCCNC(=N)N/N=C/c1c[nH]c2ccc(OC)cc12 [Tegaserod Maleate] | 1.26 |
| Cc1onc(-c2c(F)cccc2Cl)c1C(=O)N[C@@H]1C(=O)N2[C@@H]1SC(C)(C)[C@@H]2C(=O)O [Flucloxacillin sodium] | -0.04 |
| CCN[C@@H]1C[C@H](N)[C@@H](O[C@H]2OC(CN)=CC[C@H]2N)[C@H](O)[C@H]1O[C@H]1OC[C@](C)(O)[C@H](NC)[C@H]1O [Netilmicin Sulfate] | 0.09 |
| Cc1cc(C)nc(NS(=O)(=O)c2ccc(N)cc2)n1 [Sulfamethazine] | 0.31 |
| CC(C)c1c(C(=O)Nc2ccccc2)c(-c2ccccc2)c(-c2ccc(F)cc2)n1CC[C@@H](O)C[C@@H](O)CC(=O)O [Atorvastatin Calcium] | 8.01 |
| CCN1CCC[C@H]1CNC(=O)c1cc(S(N)(=O)=O)ccc1OC [Levosulpiride] | -1.02 |
| NC(=O)N1c2ccccc2CC(=O)c2ccccc21 [Oxcarbazepine] | -0.11 |
| CN(C)[C@@H](CCOc1cccc2ccccc12)c1ccccc1 [Dapoxetine HCl] | 1.25 |
| O=C(Nc1cccc(C2=NCCN2)c1)Nc1cccc(C2=NCCN2)c1 [Imidocarb dipropionate] | 0.17 |
| CCOC(=O)C1=C(C)NC(C)=C(C(=O)OC)C1c1cccc(Cl)c1Cl (stereo not given) [Felodipine] | -3.41 |
| CC1(C)S[C@@H]2[C@H](NC(=O)[C@H](NC(=O)N3CCN(S(C)(=O)=O)C3=O)c3ccccc3)C(=O)N2[C@H]1C(=O)O [Mezlocillin Sodium] | 0.28 |
| CC1=C(C(=O)OC(C)C)C(c2cccc([N+](=O)[O-])c2)C(C(=O)OC2CN(C(c3ccccc3)c3ccccc3)C2)=C(N)N1 (stereo not given) [Azelnidipine] | -0.12 |
| CO/N=C(\C(=O)N[C@@H]1C(=O)N2C(C(=O)O)=C(CSc3nc(=O)c(O)nn3C)CS[C@H]12)c1csc(N)n1 [Ceftriaxone Sodium Trihydrate] | 2.14 |
| CCC(=O)c1c(O)cc(O)cc1O [Flopropione] | -0.08 |
| C[C@@H]1CN(c2c(F)c(N)c3c(=O)c(C(=O)O)cn(C4CC4)c3c2F)C[C@H](C)N1 [Sparfloxacin] | -0.1 |
| CC(C)N1CCN(c2ccc(OCC3COC(Cn4cncn4)(c4ccc(Cl)cc4Cl)O3)cc2)CC1 (stereo not given) [Terconazole] | -0.59 |
